HP1b binding inh: inhibitors of HP1-beta chromodomain binding to methylated histone tails; P83916; AlphaScreen HP1-beta / biotin-H3K9me3 peptide binding; Potency, µM (highest dose often 114 µM), without a hit: top-dose activity change, negative = inhibition, actives largely listed as inhibitors; 0.56% of 390,000 active; AID 540317; also: nearly all actives have a fitted effect of over 70% in size
Target sequence (P83916 whole entry, looked up): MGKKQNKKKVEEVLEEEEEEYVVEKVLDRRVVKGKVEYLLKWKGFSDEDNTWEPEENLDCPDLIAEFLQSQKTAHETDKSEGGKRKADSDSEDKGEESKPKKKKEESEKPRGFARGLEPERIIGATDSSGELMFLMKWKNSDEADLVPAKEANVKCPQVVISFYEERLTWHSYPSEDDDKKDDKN
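HP1-beta protein (50 nM final) preincubated 30 min at room temperature with biotinylated H3(1-18)K9me3 peptide (50 nM) in PBS pH 7.4, 0.01% Tween-20, then compound added for 30 min. AlphaScreen streptavidin donor/nickel chelate acceptor beads (10 ug/mL final), 30 min dark, luminescence read.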
L3MBTL1 inh: inhibitors of human L3MBTL1. AlphaScreen L3MBTL1–H3K9me1 peptide binding. Potency, µM (titrated, usually from 57.1 µM), for the others: top-dose activity, negative = inhibition, most hits filed as inhibitors. 0.66% of 230,000 active. AID 485360; also: % is scaled to controls: 0 for no effect and ±100 for the full control effect; nearly all actives have a fitted effect of over 60% in size
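AlphaScreen proximity signal between nickel-chelate acceptor and streptavidin donor beads (final 10 ug/mL) reports binding of 50 nM L3MBTL1 to 75 nM biotin-H3 K9me1 peptide; complex incubated with compounds 30 min at room temperature; cefsulodin titration as control.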
BAZ2B inh: blocks human BAZ2B | Q9UIF8 | 4.4% of 360,000 active | Potency, µM (series often up to 114 µM), for inactives: top-dose activity change, negative = inhibition, hits mostly inhibitors | AlphaScreen BAZ2B-H3K14Ac peptide displacement; also: % is scaled to controls: 0 for no effect and ±100 for the full control effect; nearly all actives have a fitted effect of over 60% in size
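BAZ2B 50 nM plus b-H3(5-23)K14Ac 50 nM, PBS pH 7.4/0.01% Tween-20, 30 min RT; compound added (max 110 uM), 30 min RT; streptavidin donor/Ni-chelate acceptor beads 10 ug/mL final, 20 min dark; AlphaScreen read.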
JMJD2A Tudor: inhibitors of human JMJD2A Tudor domain. O75164. AlphaScreen JMJD2A-Tudor / H3K4me3 peptide binding. Potency, µM (top dose mostly 114 µM), inactives show at the highest dose activity change, negative = inhibition, usual class: inhibitors. 4.4% of 390,000 active. AID 504339; also: % is scaled to controls: 0 for no effect and ±100 for the full control effect; nearly all actives have a fitted effect of over 50% in size
G9a inh: G9a (human) methyltransferase inhibition; Q96KQ7; G9a H3K9 monomethylation, AlphaScreen, 2 h; Potency, µM (doses to about 102 µM), without a hit: top-dose activity, negative = inhibition, most hits filed as inhibitors; 8.8% of 350,000 active; AID 504332; also: % is scaled to controls: 0 for no effect and ±100 for the full control effect; nearly all actives have a fitted effect of over 75% in size
Target sequence (Q96KQ7 913-1193 limits assumed): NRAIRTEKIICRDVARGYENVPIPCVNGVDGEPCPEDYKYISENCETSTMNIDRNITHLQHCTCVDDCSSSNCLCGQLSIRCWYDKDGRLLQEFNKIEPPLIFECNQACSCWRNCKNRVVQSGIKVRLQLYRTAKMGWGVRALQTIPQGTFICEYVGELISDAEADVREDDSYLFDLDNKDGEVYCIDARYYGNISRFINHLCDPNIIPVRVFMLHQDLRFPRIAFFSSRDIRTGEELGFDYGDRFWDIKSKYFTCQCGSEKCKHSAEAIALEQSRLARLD
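AlphaScreen read-out: biotin-H3K9 peptide (500 nM) methylation by 20 nM enzyme with 20 uM SAM, 2 h at room temperature after 15 min compound preincubation; anti-monomethyl H3K9 antibody plus donor/acceptor beads, 10 min dark.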
Sfp inh: blocks B. subtilis Sfp PPTase activity; Q9F4F7; Biochemical Sfp PPTase activity, qHTS; Potency, µM, for inactives: largest response in the series, negative = inhibition, actives largely listed as inhibitors; 3.5% of 310,000 active; AID 1490;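 also: the enzyme is Sfp with the accession as filed and its product quenches rhodamine fluorescence; 0% = enzyme reaction without inhibitor and -100% = no enzyme wells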
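Compounds were incubated with enzyme (final 15 nM) for 15 min at room temperature before substrate addition started the reaction. Fluorescence at 525 nm excitation, 598 nm emission was recorded immediately and after 30 minutes.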
* = called active by the depositor; ? = inconclusive; . = no result given; [ ] = dose if it differs, or a comment. This is a sample that favours compounds with a hit; in the whole collection about 12% have one here. Calls follow the shape of the dose curve; as a rule, active = well fitted curve in the direction sought with a large enough effect; inconclusive = small, poorly fitted or top-dose-only effect, or another doubt; inactive = no such curve, though single readings can be large; an effect the other way counts as inactive or inconclusive. Potency is read from the fitted curve at half-maximal effect.

SMILES	HP1b binding inh	L3MBTL1 inh	BAZ2B inh	JMJD2A Tudor	G9a inh	Sfp inh
COc1ccc(-c2ccccc2)cc1NCc1ccccc1C	-11.7%	-11.0%	50.1µM*	?	?	-20.2%
Cc1ccc(CN2C(=O)C(C)Nc3ncnc(N4CCN(c5ccccn5)CC4)c32)cc1 (stereo unspecified)	9.5%	-7.7%	?	79.4µM*	-3.5%[2.33 µM]	.
CCOCCCNCC(=O)Nc1ccc(OC(F)(F)F)cc1	?	.	79.4µM*	39.8µM*	50.1µM*	1.1%
CC(=O)Nc1ccc(N2CCCC(C)C2)c([N+](=O)[O-])c1 (stereo unspecified)	?	-20.8%	35.5µM*	?	?	15.2%
CCC(C)(C)c1ccc2c(c1)C(=O)c1ccccc1C2=O	?	-23.3%	31.6µM*	31.6µM*	?	-3.1%
O=C(CN1CCN(c2ccccc2)CC1)N1CCc2ccccc21	11.0%	.	-10.7%	-19.7%	18.3%[0.501 µM]	13.6%
O=C1COc2ccc(N3C(=O)C=CC3=O)cc2N1	.	-13.1%	100µM*	.	1.41µM*	3.98µM*
COC(=O)c1ccc(NC(=O)C(=O)NCCc2csc3nc(-c4ccccc4F)nn23)cc1	21.8%[57 µM]	.	0.2%	0.6%	2.5%[59 µM]	.
CCC(C)NC(=O)c1ccc(NC(=O)CC2SC(N3CCCC3)=NC2=O)cc1 (stereo unspecified)	11.5%	-1.4%	3.7%	4.5%	17.2%[2.33 µM]	.
CC1(OC(=O)c2ccco2)C(=O)C=C2C=C(c3ccsc3)OC=C2C1=O (stereo unspecified)	.	.	.	.	.	-19.0%
N#Cc1cccc(-c2nc(Nc3ccncc3)c3ccccc3n2)c1	.	.	.	.	.	-6.8%
Cc1ccc(C2CC(=O)Oc3cc(O)ccc32)cc1 (stereo unspecified)	33.4%	-2.8%	-6.8%	-2.9%	-0.1%	-6.5%
CCCNC(=O)c1ccc(N2CCC3(CC2)CC(c2ccccc2)=NO3)c(NC(=O)c2ccccc2)c1	24.1%	-0.6%	1.1%	-31.0%	.	56.2µM*
CC1(C)CC(=O)C2=C(C1)NC(=S)C(C#N)C21CCCCC1 (stereo unspecified)	?	.	?	7.94µM*	0.501µM*	11.2µM*
O=C(c1ccc(Cl)c(S(=O)(=O)NCc2ccco2)c1)N1CCN(c2ccccc2F)CC1	-32.4%	.	-10.2%	56.2µM*	-12.0%	5.9%
CCN(CC)c1ccc(/C=N/Nc2nc3ccccc3[nH]2)cc1	?	?	10µM*	56.2µM*	?	-8.3%
O=C(N/N=C/c1cc(Cl)cc([N+](=O)[O-])c1O)c1ccccc1NS(=O)(=O)c1cccs1	?	-0.5%	-36.5%	56.2µM*	.	8.1%
CC1CCN(c2ccc(/C=C(\C#N)c3nn(-c4ccccc4)c(N)c3C#N)cc2[N+](=O)[O-])CC1	-12.9%	-12.0%	-25.6%	-10.8%	22.1%[59 µM]	16.3%
CCOc1ccc2nc(SCC(=O)NCc3ccc(OC)c(OC)c3)[nH]c2c1	-13.8%	1.1%	-12.2%	-24.1%	0.5%	-1.1%
CCC1S/C(=N/N=C/c2ccco2)N(Cc2ccc(F)cc2)C1=O (stereo unspecified)	28.8%	.	?	1.3%	?	-20.8%
Cc1ccccc1C(N)c1ccncc1 (stereo unspecified)	29.9%	-0.3%	-7.6%	-11.3%	-14.5%	4.0%
Cc1nnc(N2C(=O)C(O)=C(C(=O)c3ccco3)C2c2ccc(C(C)(C)C)cc2)s1 (stereo unspecified)	29.2%	-12.4%	-0.8%	-31.1%	?	1.4%
COc1cc(NC(=O)C2C3C=CC(C3)C2C(=O)O)ccc1NC(=O)c1ccccc1 (stereo unspecified)	4.3%	.	-0.6%	-13.2%	-1.7%	89.1µM*
COc1ccc(/C=N/n2c(-c3ccc(C)cc3)n[nH]c2=S)cc1OC	27.8%	1.2%	-6.2%	7.94µM*	0.398µM*	-28.4%
CCc1ccccc1NC(=O)COc1ccc(C(=S)N2CCCC2)cc1	-6.8%	30.4%	-20.5%	70.8µM*	-34.7%	?
SMILES	HP1b binding inh	L3MBTL1 inh	BAZ2B inh	JMJD2A Tudor	G9a inh	Sfp inh
COCCNC(=O)Cn1cc(C(=S)N2CCOCC2)c2ccccc21	-13.2%	0.7%	-25.0%	-6.2%	35.5µM*	31.6µM*
CC(Oc1cccc(Cl)c1)C(=O)Nc1ccc(S(=O)(=O)NC2=NCCCCC2)cc1 (stereo unspecified)	9.0%	-1.2%	6.3%	-17.9%	35.5µM*	.
CCCCOC(=O)Nc1ccc(S(=O)(=O)Nc2cc(C)nc(C)n2)cc1	26.7%	4.9%	12.0%	-15.2%	11.1%[59 µM]	8.4%
COCCNC(=O)NC(=O)CN1C(=O)NC(Cc2c[nH]c3ccccc23)C1=O (stereo unspecified)	15.1%	.	7.1%	-20.0%	35.8%	5.4%
CC(C)CC(=O)NC(c1cccs1)c1ccc2cccnc2c1O (stereo unspecified)	27.0%	8.0%	-0.5%	50.1µM*	9.8%	7.9%
COc1ccc(-n2nnc3c(SC(C(C)=O)C(=O)N(C)C)ncnc32)cc1 (stereo unspecified)	?	.	-25.6%	-31.9%	.	17.8µM*
Cn1cnnc1Sc1ccc(C(=O)OCC(=O)Nc2cc(Cl)cc(Cl)c2)cc1[N+](=O)[O-]	-8.9%	-16.1%	-38.6%	?	15.8µM*	7.0%
O=C1CCC(C(=O)OCc2cc(Cl)ccc2OC(F)F)N1 (stereo unspecified)	-12.7%	-2.2%	8.2%	39.8µM*	-14.9%[59 µM]	5.7%
CCN1CCN(Cc2c(O)ccc3oc(C)c(C(=O)Nc4cccc(C(F)(F)F)c4)c23)CC1	30.8%	.	-18.8%	-30.9%	-1.6%[59 µM]	.
Cc1nnc(SCC(=O)Nc2ccc(N3CCOCC3)cc2)o1	17.1%	-0.7%	11.8%	-25.9%	50.1µM*	4.5%
CC(=O)c1ccc(-n2c(CCC(=O)O)ccc2-c2ccccc2)cc1	6.8%	.	-19.6%	-7.0%	-13.6%[2.33 µM]	21.6%
Cc1cc(C)nc(NS(=O)(=O)c2ccc(NC(=O)COc3ccccc3)cc2)n1	30.7%	-0.6%	-6.3%	-2.2%	-2.3%[59 µM]	13.0%
COc1cc(NC(=O)C2C3C=CC(C3)C2C(=O)O)c(OC)cc1Cl (stereo unspecified)	18.8%	-6.9%	0.3%	-17.8%	11.2µM*	-27.6%
O=S(=O)(/N=C(/Nc1cccc2ccccc12)c1ccccc1)c1cccs1	-1.0%	-8.5%	-4.3%	-23.3%	?	?
COCCNC(=S)NN=C1CCCCCC1	6.4%	.	-21.9%	-13.0%	7.1%	56.2µM*
COc1ccc(Cl)cc1NC(=O)NCc1cccnc1	31.7%	.	-15.6%	-6.9%	49.5%	5.0%
COc1ccc(NC(=O)c2sc3nc(N4CCCC4)c4c(c3c2N)CC(C)(C)OC4)c(OC)c1	39.4%	.	-0.2%[57.1 µM]	-8.6%	3.3%	?
O=C(O)c1ccc(NC(=O)c2ccccc2NC(=O)c2ccccc2Br)cc1	30.2%	3.3%	1.0%	-16.8%	.	1.0%
COc1ccc(NC(=O)CN(c2cccc(C)c2C)S(=O)(=O)c2ccccc2)cc1OC	-3.5%	.	?	?	-44.6%[59 µM]	.
O=C1CC(c2ccc3c(c2)OCO3)c2ccc(O)cc2O1 (stereo unspecified)	.	.	.	.	25.7%	15.8%
COc1ccccc1-c1sc2cc3c(cc2c1C#CC1(O)CCCCC1)OCO3	62.3%	1.1%	79.4µM*	-24.6%	3.9%[0.501 µM]	.

Source: PubChem
